# Source: PubChem BioAssay (EPA / NIEHS)
# Values joined by “and” are separate entries in the source; they are usually repeats but may differ in a detail not shown here. Equal entries are not always repeated. Inconclusive results are not listed. The source holds several records for some structures; these can differ, active in one and inactive in another. Active and inactive are the calls of the source. Rule for the calls, unless noted: active = hit-call score of the fitted dose curve at least 0.9, where 1 is the maximum; inactive = score below 0.9.
# Experiment: CCTE_Shafer_MEA_acute_LDH: CCTE's Lactate Dehydrogenase Assay for Cytotoxicity in the Neural Acute Assay, Shafer Lab (AID 2284086; active = hit-call score of the fitted dose curve at least 0.9, where 1 is the maximum;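 note: active means LDH release rises above DMSO vehicle level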)
# In short: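 Rat cortical neurons cultured on microelectrode arrays; baseline 40-min recording, compound added, second 40-min recording; medium then sampled for released LDH (colorimetric kit, 490 nm). DMSO = negative control.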
Compound,outcome,AC50
ClC1=C(Cl)[C@]2(Cl)[C@H]3[C@H]([C@@H]4C=C[C@H]3C4)[C@@]1(Cl)C2(Cl)Cl,inactive,
CCCCOC(=O)c1ccccc1C(=O)OCc1ccccc1,inactive,
CC(C)COC(=O)c1ccccc1C(=O)OCC(C)C,inactive,
CC(C)(O)c1cnn2c(-c3ccc(F)c(-c4c(F)cccc4C#N)c3)cnc2n1,inactive,
Cc1ccc(N)c(N)c1,inactive,
ClC1=C(Cl)C2(Cl)C3C(Cl)C=CC3C1(Cl)C2(Cl)Cl (stereo unspecified),inactive,
CCC(C)c1ccc(O)cc1 (stereo unspecified),inactive,
Cc1cc(N=Nc2ccccc2C)ccc1N,inactive,
O=P(OCCCl)(OCCCl)OCCCl,inactive,
O=Cc1ccco1,inactive,
O=C(Oc1ccc(Br)cc1)N1CCN2CCC1CC2,inactive,
O=C(N[C@H](c1ccccc1)[C@@H]1CN2CCC1CC2)c1c(Cl)ccc(C(F)(F)F)c1Cl,inactive,
CCCCCCCCn1sccc1=O,inactive,
CCC[CH2][Sn]([Cl])([CH2]CCC)[CH2]CCC,,29.7 µM (active) and 15 µM (active)
c1ccc(N=Nc2ccccc2)cc1,inactive,
Clc1ccc(C(c2ccc(Cl)cc2)C(Cl)Cl)cc1,inactive,
N#CC(Br)Br,inactive,
C[N+](C)(C)CC1CO1 (stereo unspecified),inactive,
ClCCOCCCl,inactive,
[Cl-].[Cl-].[Hg+2],,30.6 µM (active)
Clc1ccc(C(c2ccc(Cl)cc2)C(Cl)(Cl)Cl)cc1,inactive,
CCN(CC)CCO,inactive,
CC(C)(C)C(O)(CCc1ccc(Cl)cc1)Cn1cncn1 (stereo unspecified),inactive,
CC(C)(OOC(C)(C)c1ccccc1)c1ccccc1,inactive,

# Experiment: CCTE_Shafer_MEA_dev_mutual_information_norm: CCTE's Neural Network Formation Assay for Mutual Information Normalization, Shafer Lab (AID 2284091);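 for AC50: mutual information between electrodes summarised as area under curve across four recording days; potency is for a decrease in mutual information relative to DMSO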
# In short: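 Developing rat cortical networks on 16-electrode MEA wells are treated throughout formation (DIV 0–12). Shared electrode information is recorded four times, converted to area-under-curve, and fitted for decreases against DMSO vehicle.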
Compound,AC50,outcome
ClC1=C(Cl)[C@]2(Cl)[C@H]3[C@H]([C@@H]4C=C[C@H]3C4)[C@@]1(Cl)C2(Cl)Cl,0.909 µM (active),
CCCCOC(=O)c1ccccc1C(=O)OCc1ccccc1,,inactive
CC(C)COC(=O)c1ccccc1C(=O)OCC(C)C,22.2 µM (active),
CC(C)(O)c1cnn2c(-c3ccc(F)c(-c4c(F)cccc4C#N)c3)cnc2n1,0.191 µM (active),
ClC1=C(Cl)C2(Cl)C3C(Cl)C=CC3C1(Cl)C2(Cl)Cl (stereo unspecified),1.52 µM (active),
COC(=O)Nc1nc2ccccc2[nH]1,5.19 µM (active),
COP(=S)(OC)SCN1C(=O)c2ccccc2C1=O,22.7 µM (active),inactive
Nc1cc(Cl)cc(C(=O)O)c1Cl,,inactive
C1=Cc2cccc3cccc1c23,,inactive
O=P(OCCCl)(OCCCl)OCCCl,,inactive
CNC(=O)Oc1cccc2c1OC(C)(C)C2,,inactive
CCNS(=O)(=O)C(F)(F)C(F)(F)C(F)(F)C(F)(F)C(F)(F)C(F)(F)C(F)(F)C(F)(F)F,2.98 µM (active) and 2.72 µM (active),
CCC[CH2][Sn]([Cl])([CH2]CCC)[CH2]CCC,0.0231 µM (active),
Clc1ccc(C(c2ccc(Cl)cc2)C(Cl)Cl)cc1,2.01 µM (active),
[O-][Cl+]O,,inactive
[Cl-].[Cl-].[Hg+2],,inactive
Clc1ccc(C(c2ccc(Cl)cc2)C(Cl)(Cl)Cl)cc1,971 nM (active) and 2.52 µM (active),
CC(C)(C)C(O)(CCc1ccc(Cl)cc1)Cn1cncn1 (stereo unspecified),2.24 µM (active),
CN(C)[C@@H]1C(=O)C(C(N)=O)=C(O)[C@@]2(O)C(=O)C3=C(O)c4c(O)cccc4[C@@](C)(O)[C@H]3C[C@@H]12,,inactive
OCCOCCO,,inactive

# Experiment: CCTE_Shafer_MEA_dev_correlation_coefficient_mean: CCTE's Neural Network Formation Assay for Mean Correlation Coefficient, Shafer Lab (AID 2284093);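 for AC50: well mean pairwise spike train correlation integrated as AUC over recording days 5 to 12; potency fitted for loss of correlation relative to DMSO vehicle wells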
# In short: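 Rat cortical cultures, 1.5 x 10^5 cells/well, dosed from day 0 for 12 days. Spontaneous spikes recorded DIV 5/7/9/12; electrode-pair correlation coefficients averaged, AUC taken. Fit in loss direction vs DMSO.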
Compound,AC50,outcome
ClC1=C(Cl)[C@]2(Cl)[C@H]3[C@H]([C@@H]4C=C[C@H]3C4)[C@@]1(Cl)C2(Cl)Cl,1.99 µM (active),
CCCCOC(=O)c1ccccc1C(=O)OCc1ccccc1,,inactive
CC(C)COC(=O)c1ccccc1C(=O)OCC(C)C,13.9 µM (active),
CC(C)(O)c1cnn2c(-c3ccc(F)c(-c4c(F)cccc4C#N)c3)cnc2n1,,inactive
ClC1=C(Cl)C2(Cl)C3C(Cl)C=CC3C1(Cl)C2(Cl)Cl (stereo unspecified),1.97 µM (active),
COC(=O)Nc1nc2ccccc2[nH]1,5.11 µM (active),
COP(=S)(OC)SCN1C(=O)c2ccccc2C1=O,19 µM (active),inactive
Nc1cc(Cl)cc(C(=O)O)c1Cl,,inactive
C1=Cc2cccc3cccc1c23,,inactive
O=P(OCCCl)(OCCCl)OCCCl,,inactive
CNC(=O)Oc1cccc2c1OC(C)(C)C2,,inactive
CCNS(=O)(=O)C(F)(F)C(F)(F)C(F)(F)C(F)(F)C(F)(F)C(F)(F)C(F)(F)C(F)(F)F,2.98 µM (active) and 4.98 µM (active),
CCC[CH2][Sn]([Cl])([CH2]CCC)[CH2]CCC,0.0772 µM (active),
Clc1ccc(C(c2ccc(Cl)cc2)C(Cl)Cl)cc1,3.89 µM (active),
[O-][Cl+]O,,inactive
[Cl-].[Cl-].[Hg+2],0.66 µM (active),
Clc1ccc(C(c2ccc(Cl)cc2)C(Cl)(Cl)Cl)cc1,3 µM (active) and 4.07 µM (active),
CC(C)(C)C(O)(CCc1ccc(Cl)cc1)Cn1cncn1 (stereo unspecified),15 µM (active),
CN(C)[C@@H]1C(=O)C(C(N)=O)=C(O)[C@@]2(O)C(=O)C3=C(O)c4c(O)cccc4[C@@](C)(O)[C@H]3C[C@@H]12,,inactive
OCCOCCO,,inactive
